Reference: PubChem BioAssay (Tox21)
Values without a mark were called inactive. Records with an inconclusive call do not appear. Entries that show only a call come without a potency. Activity calls are given as the source filed them. Unless noted, calls follow the shape of the full dose curve.

Key:
[1] = qHTS assay to identify small molecule antagonists of the sonic hedgehog signaling (Shh) pathway (AID 1259369); also: nearly all actives have a fitted effect of over 45% in size; also: potency is read from the fitted curve at half-maximal effect
How it was run: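 Inhibition of Shh signalling is measured as reduced Gli1-response-element firefly luciferase output in an NIH/3T3-derived stable reporter clone stimulated with conditioned medium for 24hr.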

[2] = target: Estrogen receptor beta (Homo sapiens) (UniProt Q92731); assay: qHTS assay to identify small molecule antagonists of the estrogen receptor beta (ER-beta) signaling pathway (AID 1259378; active = well fitted inhibition curve with a large enough effect in the signal ratio in the repeat runs, not every such curve was filed as active; the % refers to the signal ratio)
Estrogen receptor beta (Homo sapiens), sequence (Q92731 whole entry, looked up): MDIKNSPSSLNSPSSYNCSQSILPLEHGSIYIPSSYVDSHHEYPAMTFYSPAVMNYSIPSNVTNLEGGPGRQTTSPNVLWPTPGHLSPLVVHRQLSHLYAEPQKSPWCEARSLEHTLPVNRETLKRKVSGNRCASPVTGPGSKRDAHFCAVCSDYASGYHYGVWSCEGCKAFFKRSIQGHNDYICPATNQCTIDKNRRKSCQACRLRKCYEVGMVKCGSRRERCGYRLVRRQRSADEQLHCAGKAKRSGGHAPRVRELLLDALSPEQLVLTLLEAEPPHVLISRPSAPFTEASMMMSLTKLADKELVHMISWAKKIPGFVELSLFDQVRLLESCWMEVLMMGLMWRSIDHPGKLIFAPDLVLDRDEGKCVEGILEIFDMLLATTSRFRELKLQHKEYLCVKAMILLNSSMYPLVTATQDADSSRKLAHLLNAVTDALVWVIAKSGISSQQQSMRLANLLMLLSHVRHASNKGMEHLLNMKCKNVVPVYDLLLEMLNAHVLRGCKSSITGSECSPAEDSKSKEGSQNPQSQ
How it was run: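 ER-beta-UAS-bla HEK293T cells in 2% charcoal-stripped FBS medium treated with compound plus 1nM final 17-beta-estradiol for 16 hr at 37C. Beta-lactamase reporter read by FRET substrate fluorescence after 2 hours at room temperature.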

[3] = qHTS assay to identify small molecule agonists of the androgen receptor (AR) signaling pathway in the presence of an antagonist - cell viability counter screen (AID 1259379; active = well fitted curve in the direction sought with a large enough effect in the repeat runs; an effect the other way counts as inactive or inconclusive;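 also: MDA-kb2 human breast cancer cells carrying an MMTV luciferase reporter; series mostly up to about 92 µM; nearly all actives have a fitted effect of over 25% in size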)
How it was run: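 Fluorescence from CellTiter-Fluor, added after 15 hr and read 1 hr later, gave cell viability. Cells were MDA-kb2 exposed to compounds (15 concentrations) in the presence of 3.0uM nilutamide at 37C, 0% CO2.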

[4] = qHTS assay to identify small molecule agonists of the estrogen receptor beta (ER-beta) signaling pathway - cell viability counter screen (AID 1259380; active = well fitted curve in the direction sought with a large enough effect in the repeat runs; an effect the other way counts as inactive or inconclusive; also: nearly all actives have a fitted effect of over 30% in size; also: potency is read from the fitted curve at half-maximal effect)
How it was run: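 Same-well viability counter screen. Cells: ER-beta-UAS-bla HEK293T, plated 6 hr before compound, in 2% charcoal-stripped FBS. Compound exposure 16 hr, 37C; viability by CellTiter-Glo luminescence after 30 min at room temperature.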

[5] = target: Androgen receptor (Homo sapiens) (UniProt P10275); assay: qHTS assay to identify small molecule agonists of the androgen receptor (AR) signaling pathway in the presence of an antagonist (AID 1259381); also: nearly all actives have a fitted effect of over 15% in size
Androgen receptor (Homo sapiens), sequence (P10275 whole entry, looked up): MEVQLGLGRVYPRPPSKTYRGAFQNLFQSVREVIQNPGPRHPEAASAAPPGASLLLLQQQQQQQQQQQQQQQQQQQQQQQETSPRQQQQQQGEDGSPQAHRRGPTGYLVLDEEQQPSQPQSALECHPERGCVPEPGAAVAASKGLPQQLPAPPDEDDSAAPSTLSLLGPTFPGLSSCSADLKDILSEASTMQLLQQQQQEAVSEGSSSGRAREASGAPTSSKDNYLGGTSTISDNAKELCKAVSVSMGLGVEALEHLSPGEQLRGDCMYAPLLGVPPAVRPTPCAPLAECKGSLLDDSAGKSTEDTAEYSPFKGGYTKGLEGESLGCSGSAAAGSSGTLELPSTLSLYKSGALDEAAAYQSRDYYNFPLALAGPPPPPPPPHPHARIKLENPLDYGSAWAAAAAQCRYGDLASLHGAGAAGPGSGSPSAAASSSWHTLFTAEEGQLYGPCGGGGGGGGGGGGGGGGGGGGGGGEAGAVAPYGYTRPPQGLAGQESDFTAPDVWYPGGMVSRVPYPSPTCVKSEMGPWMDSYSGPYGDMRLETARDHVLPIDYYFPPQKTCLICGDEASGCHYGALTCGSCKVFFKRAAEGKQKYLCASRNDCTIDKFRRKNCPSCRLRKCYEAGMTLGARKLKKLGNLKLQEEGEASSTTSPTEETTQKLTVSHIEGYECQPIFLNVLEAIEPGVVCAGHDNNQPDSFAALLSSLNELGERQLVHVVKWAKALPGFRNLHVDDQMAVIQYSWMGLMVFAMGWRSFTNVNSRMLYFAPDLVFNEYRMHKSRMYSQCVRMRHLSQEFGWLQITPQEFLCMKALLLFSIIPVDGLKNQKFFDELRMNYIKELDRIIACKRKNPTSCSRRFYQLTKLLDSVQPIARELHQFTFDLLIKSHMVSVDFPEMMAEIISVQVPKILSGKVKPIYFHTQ
How it was run: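 Cells are MDA-kb2 (human breast carcinoma, MMTV-luc, AR/GR responsive). Nilutamide is present at 3.0uM final throughout; compounds are added at 15 concentrations and incubated 16hr at 37C before ONE-Glo luminescence detection.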

[6] = qHTS assay to identify small molecule antagonists of the estrogen receptor beta (ER-beta) signaling pathway - cell viability counter screen (AID 1259382; active = well fitted curve in the direction sought with a large enough effect in the repeat runs; an effect the other way counts as inactive or inconclusive; also: series mostly up to about 92 µM; nearly all actives have a fitted effect of over 55% in size)
How it was run: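 Following a 6 hr plating period, HEK293T cells carrying a UAS-driven beta-lactamase reporter under ER-beta control received compounds and 1nM E2 (final). After 16 hr at 37C and 2 hr substrate loading, CellTiter-Glo luminescence indicated viability.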

[7] = target: Estrogen receptor (Homo sapiens) (UniProt P03372); assay: qHTS assay to identify small molecule agonists of the estrogen receptor alpha (ER-alpha) signaling pathway in the presence of an antagonist (AID 1259383); also: top concentration of the series differs between compounds; nearly all actives have a fitted effect of over 15% in size
Estrogen receptor (Homo sapiens), sequence (P03372 whole entry, looked up): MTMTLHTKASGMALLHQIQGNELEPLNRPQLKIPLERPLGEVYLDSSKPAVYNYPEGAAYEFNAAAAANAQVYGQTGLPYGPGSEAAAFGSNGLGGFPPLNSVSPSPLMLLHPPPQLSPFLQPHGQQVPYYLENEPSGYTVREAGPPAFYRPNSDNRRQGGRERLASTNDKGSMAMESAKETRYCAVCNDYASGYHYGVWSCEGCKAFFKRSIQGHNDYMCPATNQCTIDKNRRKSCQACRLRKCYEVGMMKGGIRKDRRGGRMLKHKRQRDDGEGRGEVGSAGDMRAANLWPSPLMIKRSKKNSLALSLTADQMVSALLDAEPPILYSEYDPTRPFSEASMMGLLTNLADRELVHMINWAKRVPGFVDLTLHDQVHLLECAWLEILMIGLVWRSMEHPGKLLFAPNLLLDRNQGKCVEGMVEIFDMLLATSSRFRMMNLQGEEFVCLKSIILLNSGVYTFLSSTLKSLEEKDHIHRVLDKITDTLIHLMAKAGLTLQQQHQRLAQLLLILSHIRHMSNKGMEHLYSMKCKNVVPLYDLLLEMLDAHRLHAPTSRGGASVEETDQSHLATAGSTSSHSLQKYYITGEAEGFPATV
How it was run: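 Cells are hormone-deprived for 5 days (charcoal-stripped FBS, no phenol red), plated for 24hr, spiked with 10.0nM ICI-182,780, then dosed at 15 concentrations. After 22hr at 37C, ONE-Glo luminescence reports ERE-luciferase activity.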

[8] = qHTS assay to identify small molecule agonists or antagonists of the thyroid stimulating hormone receptor (TSHR) signaling pathway - wild type cell line counter screen (AID 1259384)
How it was run: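 Wild-type Hek293 cells, 800/well, 18 h at 37C, then compound with Ro20-1724 for 30 min RT. cAMP by HTRF (cAMP-d2/anti-cAMP cryptate), 1 h RT, fluorescence read. 15 concentrations, triplicates.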

[9] = qHTS assay to identify small molecule agonists of the estrogen receptor alpha (ER-alpha) signaling pathway in the presence of an antagonist - cell viability counter screen (AID 1259386; active = well fitted curve in the direction sought with a large enough effect in the repeat runs; an effect the other way counts as inactive or inconclusive;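 also: series mostly up to about 92 µM; cells exposed to compounds for 22 h at 37 °C before the viability read; nearly all actives have a fitted effect of over 30% in size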)
How it was run: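 Cells are starved of estrogens for 5 days in charcoal-stripped serum, seeded for 24hr and co-treated with ICI-182,780 (10.0nM final) and test compounds. After 22hr at 37C, viability is read as CellTiter-Fluor fluorescence.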

[10] = target: Progesterone receptor (Homo sapiens) (UniProt P06401); assay: qHTS assay to identify small molecule antagonists of the progesterone receptor (PR) signaling pathway (AID 1346795; active = well fitted inhibition curve with a large enough effect in the signal ratio in the repeat runs, not every such curve was filed as active; the % refers to the signal ratio)
Progesterone receptor (Homo sapiens), sequence (P06401 whole entry, looked up): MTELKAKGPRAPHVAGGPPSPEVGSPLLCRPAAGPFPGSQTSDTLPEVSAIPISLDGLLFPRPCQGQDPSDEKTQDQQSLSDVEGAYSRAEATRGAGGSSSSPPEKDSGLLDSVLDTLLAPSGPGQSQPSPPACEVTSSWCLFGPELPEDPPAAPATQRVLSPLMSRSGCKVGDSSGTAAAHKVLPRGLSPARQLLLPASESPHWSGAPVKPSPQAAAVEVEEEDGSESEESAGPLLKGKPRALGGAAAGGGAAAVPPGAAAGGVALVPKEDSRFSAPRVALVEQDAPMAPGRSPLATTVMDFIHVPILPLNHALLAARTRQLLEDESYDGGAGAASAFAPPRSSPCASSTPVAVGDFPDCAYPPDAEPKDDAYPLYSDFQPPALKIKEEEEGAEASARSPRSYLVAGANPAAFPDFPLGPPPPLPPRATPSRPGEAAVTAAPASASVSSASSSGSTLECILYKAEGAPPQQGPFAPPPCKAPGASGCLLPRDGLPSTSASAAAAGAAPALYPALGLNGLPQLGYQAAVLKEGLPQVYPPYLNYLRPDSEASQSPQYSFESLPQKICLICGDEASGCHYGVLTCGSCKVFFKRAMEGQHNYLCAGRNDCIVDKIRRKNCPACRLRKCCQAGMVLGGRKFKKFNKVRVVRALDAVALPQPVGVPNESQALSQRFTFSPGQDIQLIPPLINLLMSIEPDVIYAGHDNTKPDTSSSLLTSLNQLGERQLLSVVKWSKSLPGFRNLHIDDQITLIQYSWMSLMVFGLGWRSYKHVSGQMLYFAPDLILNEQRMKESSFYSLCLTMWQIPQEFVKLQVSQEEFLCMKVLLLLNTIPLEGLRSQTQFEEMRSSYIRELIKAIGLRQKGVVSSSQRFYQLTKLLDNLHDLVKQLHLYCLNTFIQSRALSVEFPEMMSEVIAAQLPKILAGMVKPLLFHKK
How it was run: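 Stimulus R5020 at 1 nM final; cells HEK293T PR-UAS-bla; medium with 2% charcoal-stripped FBS; compound exposure 16 hr at 37C, 5% CO2; detection by FRET beta-lactamase substrate, 2 hr, room temperature.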

[11] = qHTS assay to identify small molecule antagonists of the progesterone receptor (PR) signaling pathway - cell viability counter screen (AID 1346798; active = well fitted curve in the direction sought with a large enough effect in the repeat runs; an effect the other way counts as inactive or inconclusive; also: nearly all actives have a fitted effect of over 50% in size; also: potency is read from the fitted curve at half-maximal effect)
How it was run: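 In the same plates used for the beta-lactamase readout, cell viability of compound- and R5020-treated PR-UAS-bla HEK293T cells (16 hr, 37C) was assessed by CellTiter-Glo luminescence.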

[12] = qHTS assay to identify small molecule agonists of the progesterone receptor (PR) signaling pathway - cell viability counter screen (AID 1346799); also: nearly all actives have a fitted effect of over 45% in size; also: potency is read from the fitted curve at half-maximal effect
How it was run: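 Multiplexed viability read: CellTiter-Glo luminescence, 30 min RT, following LiveBLAzer FRET measurement on PR-UAS-bla HEK293T cells exposed to compounds 16 hr.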

[13] = qHTS assay to identify small molecule antagonists of the TGF-beta/Smad signaling pathway - cell viability counter screen (AID 1346824; active = well fitted curve in the direction sought with a large enough effect in the repeat runs; an effect the other way counts as inactive or inconclusive; also: nearly all actives have a fitted effect of over 50% in size)
How it was run: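 SBE-bla HEK 293T cells, incubated overnight, then compound plus 0.25 ng/mL TGF-beta1 (stock added) for 5 hr at 37 C. Viability was read in the same wells by CellTiter-Glo luminescence after 30 min at room temperature.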

[14] = qHTS assay to identify small molecule agonists of the TGF-beta/Smad signaling pathway - cell viability counter screen (AID 1346829; active = well fitted curve in the direction sought with a large enough effect in the repeat runs; an effect the other way counts as inactive or inconclusive; also: top concentration of the series differs between compounds; nearly all actives have a fitted effect of over 45% in size)
How it was run: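 Luminescence from CellTiter-Glo, read after a 30 min room-temperature incubation, gives cell viability of SBE-bla HEK 293T cells treated 5 hr with compounds at 37 C.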

[15] = qHTS assay to identify small molecule agonists of the TGF-beta/Smad signaling pathway (AID 1346859; active = well fitted activation curve with a large enough effect in the signal ratio in the repeat runs, not every such curve was filed as active; the % refers to the signal ratio; also: series mostly up to about 77 µM)
How it was run: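 Screening used HEK 293T SBE-bla cells at 4,000/well. Test agents: 5 hr, 37 C. Detection: FRET substrate, 2 hr RT, then excitation 405 nm with emissions at 460 and 530 nm.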

[16] = target: Thyrotropin-releasing hormone receptor (Homo sapiens) (UniProt P34981); assay: qHTS assay to identify small molecule antagonists of the thyrotropin-releasing hormone receptor (TRHR) signaling pathway (AID 1346877; active = well fitted inhibition curve with a large enough effect in the repeat runs, not every such curve was filed as active; also: series mostly up to about 51 µM)
Thyrotropin-releasing hormone receptor (Homo sapiens), sequence (P34981 whole entry, looked up): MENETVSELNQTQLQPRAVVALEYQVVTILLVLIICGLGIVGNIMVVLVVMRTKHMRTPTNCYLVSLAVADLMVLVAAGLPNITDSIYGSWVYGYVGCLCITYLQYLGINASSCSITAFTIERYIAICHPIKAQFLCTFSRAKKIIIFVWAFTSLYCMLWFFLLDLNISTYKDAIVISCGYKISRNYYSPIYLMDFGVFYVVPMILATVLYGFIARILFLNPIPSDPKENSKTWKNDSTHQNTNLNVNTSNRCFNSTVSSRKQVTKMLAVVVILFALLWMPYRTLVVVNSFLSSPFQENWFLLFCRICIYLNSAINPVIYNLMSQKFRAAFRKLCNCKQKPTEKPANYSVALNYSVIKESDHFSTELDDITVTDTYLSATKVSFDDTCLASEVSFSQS
How it was run: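 Cells (TRHR-HEK293) are plated and kept 18 h at 37 °C/5% CO2. A calcium-sensitive dye is added for 2 h, compound follows for 5 min at room temperature, and TRH is then given at 1 nM final.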

[17] = target: Thyrotropin-releasing hormone receptor (Homo sapiens) (UniProt P34981); assay: qHTS assay to identify small molecule agonists of the thyrotropin-releasing hormone receptor (TRHR) signaling pathway (AID 1346891); also: series mostly up to about 58 µM
How it was run: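 Readout was intracellular calcium fluorescence in TRHR-Hek293 cells. Cells were incubated 18 h, dye-loaded 2 h at 37 °C, and treated with compound in agonist mode.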

[18] = target: Thyrotropin receptor (Homo sapiens) (UniProt P16473); assay: qHTS assay to identify small molecule antagonists of the thyroid stimulating hormone receptor (TSHR) signaling pathway (AID 1259385); also: nearly all actives have a fitted effect of over 20% in size
Thyrotropin receptor (Homo sapiens), sequence (P16473 whole entry, looked up): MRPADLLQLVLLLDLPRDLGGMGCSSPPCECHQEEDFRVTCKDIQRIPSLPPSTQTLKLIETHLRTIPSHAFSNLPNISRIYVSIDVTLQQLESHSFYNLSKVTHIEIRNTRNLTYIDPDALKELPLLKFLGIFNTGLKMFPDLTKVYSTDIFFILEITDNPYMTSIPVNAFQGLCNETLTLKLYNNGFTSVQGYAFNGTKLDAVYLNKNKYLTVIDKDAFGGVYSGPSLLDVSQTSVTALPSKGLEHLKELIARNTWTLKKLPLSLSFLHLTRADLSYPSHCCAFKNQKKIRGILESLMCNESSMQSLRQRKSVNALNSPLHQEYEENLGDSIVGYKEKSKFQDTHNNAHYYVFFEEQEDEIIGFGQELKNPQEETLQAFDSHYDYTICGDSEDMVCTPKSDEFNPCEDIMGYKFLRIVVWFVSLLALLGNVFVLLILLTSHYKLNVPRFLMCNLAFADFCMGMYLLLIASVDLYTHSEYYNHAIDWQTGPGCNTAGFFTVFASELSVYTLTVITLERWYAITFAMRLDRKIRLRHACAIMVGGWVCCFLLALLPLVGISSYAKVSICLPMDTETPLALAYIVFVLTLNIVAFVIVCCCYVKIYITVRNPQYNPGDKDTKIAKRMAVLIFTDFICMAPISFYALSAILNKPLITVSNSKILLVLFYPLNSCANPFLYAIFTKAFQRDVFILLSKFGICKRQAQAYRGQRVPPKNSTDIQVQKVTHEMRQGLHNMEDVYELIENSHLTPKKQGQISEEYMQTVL
How it was run: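 TSHR-HEK293 cells (800/well) plated 18 h, then compounds with Ro20-1724 and TSH at 1.5 ng/mL final, 30 min at room temperature. cAMP quantified by HTRF (cAMP-d2/anti-cAMP-cryptate, 1 h); 15 concentrations in triplicate.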

[19] = target: Progesterone receptor (Homo sapiens) (UniProt P06401); assay: qHTS assay to identify small molecule agonists of the progesterone receptor (PR) signaling pathway (AID 1346784); also: nearly all actives have a fitted effect of over 30% in size
How it was run: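 Reporter assay, GripTite PR-UAS-bla HEK 293T cells: 16 hr exposure to DMSO-dissolved compounds at 37C, 5% CO2, in steroid-depleted (2% charcoal-stripped FBS) medium; beta-lactamase measured by FRET fluorescence.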

[20] = target: Estrogen receptor beta (Homo sapiens) (UniProt Q92731); assay: qHTS assay to identify small molecule agonists of the estrogen receptor beta (ER-beta) signaling pathway (AID 1259377; active = well fitted activation curve with a large enough effect in the signal ratio in the repeat runs, not every such curve was filed as active; the % refers to the signal ratio)
How it was run: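 Reporter cells (HEK293T, ER-beta-UAS-bla) receive compounds or DMSO after a 6 hr pre-incubation. They then incubate 16 hr at 37C/5% CO2, and fluorescence from LiveBLAzer B/G substrate is measured after 2 hours at room temperature.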

SMILES | Potency [1] | Potency [2] | Potency [3] | Potency [4] | Potency [5] | Potency [6] | Potency [7] | Potency [8] | Potency [9] | Potency [10] | Potency [11] | Potency [12] | Potency [13] | Potency [14] | outcome [15] | outcome [16] | Potency [17] | Potency [18] | outcome [19] | Potency [20]
CC(C)CCCC(C)CCO (centres undefined) | 61.1 µM (active) | inactive | inactive | inactive | inactive | inactive | inactive | inactive | inactive | inactive | inactive | inactive | inactive | inactive | inactive | inactive | inactive | – | – | –
C=C(C)C(=O)OCCOc1ccccc1 | 43.3 µM (active) | inactive | inactive | inactive | inactive | inactive | inactive | inactive | inactive | – | – | inactive | inactive | inactive | inactive | inactive | inactive | inactive | inactive | –
CC1CCc2cc(F)cc3c(=O)c(C(=O)O)cn1c23 (centres undefined) | inactive | – | – | inactive | – | inactive | – | – | inactive | inactive | – | inactive | inactive | – | – | – | – | inactive | inactive | inactive
CN1CCN(C2=Nc3ccccc3Sc3ccc(Cl)cc32)CC1 | inactive | inactive | inactive | inactive | inactive | inactive | – | inactive | inactive | – | – | inactive | inactive | inactive | – | inactive | inactive | – | inactive | –
COc1ccc(C(C)=O)cc1 | inactive | inactive | inactive | – | inactive | inactive | inactive | – | inactive | inactive | inactive | inactive | inactive | inactive | – | inactive | inactive | – | inactive | –
COC(=O)CSc1cc(N=c2sc(=O)n3n2CCCC3)c(F)cc1Cl | inactive | – | inactive | inactive | inactive | inactive | – | – | inactive | – | inactive | – | – | inactive | – | – | – | inactive | inactive | –
O=C(O)Cc1sc(-c2ccccc2)nc1-c1ccc(Cl)cc1 | inactive | – | inactive | 21.1 µM (active) | inactive | – | inactive | – | – | inactive | – | – | inactive | inactive | – | inactive | inactive | inactive | inactive | –
COCCOCCOCCOCCOC | inactive | inactive | inactive | – | inactive | – | inactive | inactive | inactive | – | 21.7 µM (active) | 21.7 µM (active) | inactive | inactive | inactive | inactive | inactive | inactive | inactive | –
O=S(=O)(O)c1ccc(O)c2ncccc12 | inactive | – | inactive | inactive | – | inactive | inactive | inactive | inactive | – | – | inactive | inactive | inactive | inactive | – | – | inactive | inactive | –
